# Laboratory results as given in the supplement of paper PMC8728848.
# The entries come from a sample that favours the strongest signals as a whole.
# B1: Epa1-NP (Candida glabrata), Q6VBJ0 (protein)
# chain: MILNPALFLNKCVCIYTTLILLLLTNGGYATSSNDISLASKDPTTFPLGCSPDITTPKKGLSMELYSYDFRKKGSYPCWDAAYLDPNYPRTGYKSHRLLAKVDGVTGNINFYYHATKGCTPQLGHLPASYNYPKPLTMTNFTMLLYGYFRPKVTGFHTFTISADDLLFVNFGAGNAFDCCRRDSSADHFGNYQAYAIWGSKTAKDELTVHLDAGVYYPIRLFYNNREYDGALSFTFKTESNENTVSDFSEYFFSLDDTEEGCPGLISYDSSCASVKTSKIIGIDYHTETPNENLVPITKTIYHLGIPCTGTTTTPLCGSGFYDPLANKCVTINTSSTSSVTKTTSHTTSKEVSFHSSISSQKTLIPKSIPSPYGPIKSQSIPTEMETSSEISSSEYAFSDVISTPSHSPYTKKHSSLNSSSYTSTVIHSLTSYSISQGIFSTSLSEQNITSKSSTDKFSTATSMSNNITQSSIIISQFSTNNENYTTTSMHTSSDKISTETLNNSISTTTSILFSNSSTILKNNTTIISSDKDTHYHPVNPTIVCSTNKTEIICASITQPSISNSNNHWSSSVLKFNSTTVRSTLPSSAGSNETSINVPFSSSTESNTSTSSTSTSNSKMVRSTLPSSAGSNETSISVPFSSSTESNTSTSSTSTSNSKMVRSTLPSSAGSNETSINVPFSSSTESNTSTSSTSTSNSKTVRSTPFSSAGIIMTSLSQRNNKSASSYASSNSKCYNTADSCRKVHSTPSYLLTSSYTSEGVDYDCSLVSTKLKINDTNCVNNKHTTKSCLKTSVTTTIPTLEIKTARKSSSNTIGLHSYPTSSPNKSISSAPIIGYISSFKTIKTASPSYQTSDLTTITTITSLNNPGSTAVENTHESNDKSRKTSSNDISSKHSVIKETKDAVESSNKSHQTNTLKCSSIIIASSSHNSYESLGGTTLTLTLSKVYSPQNNDTLPFLEISEVNPSRTVLPESSKMMQYLTSTEERNKTARNTIATNIVSISTFHFEGEGNAIRMGYTQLLLMLIGIIVMNIGT
# Experiments:
# Test in all cases: glycan array binding signal (z-score within array); higher = stronger binding
# Settings in all cases: glycan notation: IUPAC condensed, linker removed
# [1] = molecular target: Fuc(a1-2)Gal(b1-3)GlcNAc(b1-3)Gal(b1-4)Glc
# How it was run: (§1)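 Negative Z-scores can be read as non-binding. The Z-score is calculated within each array and then averaged across arrays of one protein sequence at different concentrations or buffers and across linkers. Arrays, 3228 in all, were curated from the Consortium for Functional Glycomics database and kept only where the protein sequence was available.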
# [2] = molecular target: Fuc(a1-2)Gal(b1-4)GlcNAc(b1-3)Gal(b1-4)GlcNAc(b1-2)Man(a1-3)[Fuc(a1-2)Gal(b1-4)GlcNAc(b1-3)Gal(b1-4)GlcNAc(b1-2)Man(a1-6)]Man(b1-4)GlcNAc(b1-4)GlcNAc
# How it was run: as §1
# [3] = molecular target: Fuc(a1-2)Gal3S(b1-4)GlcNAc
# How it was run: as §1
# Fuc(a1-2)GlcNAc = molecular target: Fuc(a1-2)GlcNAc
# How it was run: as §1
# [4] = molecular target: Fuc(a1-2)[Gal(a1-3)]Gal(b1-4)GlcNAc(b1-3)GalNAc
# How it was run: as §1
# [5] = molecular target: Fuc(a1-2)[Gal(a1-3)]Gal(b1-4)GlcNAc(b1-3)[Fuc(a1-2)[Gal(a1-3)]Gal(b1-4)GlcNAc(b1-6)]GalNAc
# How it was run: as §1
# [6] = molecular target: Fuc(a1-2)[GalNAc(a1-3)]Gal(b1-3)GlcNAc(b1-6)GalNAc
# How it was run: as §1
# [7] = molecular target: Fuc(a1-2)[GalNAc(a1-3)]Gal(b1-4)[Fuc(a1-3)]GlcNAc
# How it was run: as §1
# [8] = molecular target: Fuc(a1-2)[GalNAc(b1-3)]Gal
# How it was run: as §1
# [9] = molecular target: Fuc(a1-3)[Gal3S(b1-4)]GlcNAc
# How it was run: as §1
# [10] = molecular target: Fuc(a1-3)[GalNAc(b1-4)]GlcNAc
# How it was run: as §1
# [11] = molecular target: Gal(a1-3)Gal(b1-4)[Fuc(a1-3)]GlcNAc(b1-2)Man(a1-3)[Gal(a1-3)Gal(b1-4)[Fuc(a1-3)]GlcNAc(b1-2)Man(a1-6)]Man(b1-4)GlcNAc(b1-4)GlcNAc
# How it was run: as §1
# Gal(a1-4)Gal(b1-4)Gal = molecular target: Gal(a1-4)Gal(b1-4)Gal
# How it was run: as §1
# Gal(b1-2)Gal = molecular target: Gal(b1-2)Gal
# How it was run: as §1
# Gal(b1-3)Gal = molecular target: Gal(b1-3)Gal
# How it was run: as §1
# Gal(b1-3)Gal(b1-4)GlcNAc = molecular target: Gal(b1-3)Gal(b1-4)GlcNAc
# How it was run: as §1
# Gal(b1-3)GalNAc = molecular target: Gal(b1-3)GalNAc
# How it was run: as §1
# Gal(b1-3)GalNAc(b1-3)Gal = molecular target: Gal(b1-3)GalNAc(b1-3)Gal
# How it was run: as §1
# [12] = molecular target: Gal(b1-3)GalNAc(b1-3)Gal(b1-4)Glc
# How it was run: as §1
# [13] = molecular target: Gal(b1-3)GalNAc(b1-4)Gal(b1-4)Glc
# How it was run: as §1
# [14] = molecular target: Gal(b1-3)GalNAc(b1-4)[Neu5Ac(a2-3)]Gal(b1-4)Glc
# How it was run: as §1
# [15] = molecular target: Gal(b1-3)[Neu5Ac(a2-6)]GalNAc
# How it was run: as §1
# [16] = molecular target: Gal(b1-4)GlcNAc(b1-2)Man(a1-6)[Man(a1-3)]Man(b1-4)GlcNAc(b1-4)GlcNAc
# How it was run: as §1
# [17] = molecular target: Gal(b1-4)GlcNAc(b1-3)Gal(b1-4)GlcNAc(b1-2)[Gal(b1-4)GlcNAc(b1-3)Gal(b1-4)GlcNAc(b1-6)]Man(a1-6)[Gal(b1-4)GlcNAc(b1-3)Gal(b1-4)GlcNAc(b1-2)Man(a1-3)]Man(b1-4)GlcNAc(b1-4)GlcNAc
# How it was run: as §1
# [18] = molecular target: Gal(b1-4)GlcNAc(b1-3)Gal(b1-4)GlcNAc(b1-2)[Gal(b1-4)GlcNAc(b1-3)Gal(b1-4)GlcNAc(b1-6)]Man(a1-6)[Gal(b1-4)GlcNAc(b1-3)Gal(b1-4)GlcNAc(b1-2)Man(a1-3)]Man(b1-4)GlcNAc(b1-4)[Fuc(a1-6)]GlcNAc
# How it was run: as §1
# [19] = molecular target: Gal(b1-4)GlcNAc(b1-3)Gal(b1-4)GlcNAc(b1-3)Gal(b1-4)GlcNAc(b1-2)[Gal(b1-4)GlcNAc(b1-3)Gal(b1-4)GlcNAc(b1-3)Gal(b1-4)GlcNAc(b1-6)]Man(a1-6)[Gal(b1-4)GlcNAc(b1-3)Gal(b1-4)GlcNAc(b1-3)Gal(b1-4)GlcNAc(b1-2)Man(a1-3)]Man(b1-4)GlcNAc(b1-4)[Fuc(a1-6)]GlcNAc
# How it was run: as §1
# [20] = molecular target: Gal(b1-4)GlcNAc(b1-3)Gal(b1-4)GlcNAc(b1-3)Gal(b1-4)GlcNAc(b1-3)Gal(b1-4)GlcNAc(b1-3)Gal(b1-4)GlcNAc(b1-3)Gal(b1-4)GlcNAc(b1-2)Man(a1-3)[Gal(b1-4)GlcNAc(b1-3)Gal(b1-4)GlcNAc(b1-3)Gal(b1-4)GlcNAc(b1-3)Gal(b1-4)GlcNAc(b1-3)Gal(b1-4)GlcNAc(b1-3)Gal(b1-4)GlcNAc(b1-2)Man(a1-6)]Man(b1-4)GlcNAc(b1-4)GlcNAc
# How it was run: as §1
# [21] = molecular target: Gal(b1-4)GlcNAc(b1-6)Gal(b1-4)GlcNAc
# How it was run: as §1
# [22] = molecular target: Gal(b1-4)GlcNAc(b1-6)[Gal(b1-3)]GalNAc
# How it was run: as §1
binder,measurement,setting,value
B1,glycan array binding signal (z-score),[1],-0.296
same,glycan array binding signal (z-score),[2],-0.277
same,glycan array binding signal (z-score),[3],-0.26
same,glycan array binding signal (z-score),Fuc(a1-2)GlcNAc,-0.542
same,glycan array binding signal (z-score),[4],-0.269
same,glycan array binding signal (z-score),[5],-0.281
same,glycan array binding signal (z-score),[6],-0.291
same,glycan array binding signal (z-score),[7],-0.283
same,glycan array binding signal (z-score),[8],-0.272
same,glycan array binding signal (z-score),[9],-0.341
same,glycan array binding signal (z-score),[10],-0.265
same,glycan array binding signal (z-score),[11],-0.174
same,glycan array binding signal (z-score),Gal(a1-4)Gal(b1-4)Gal,0.374
same,glycan array binding signal (z-score),Gal(b1-2)Gal,0.199
same,glycan array binding signal (z-score),Gal(b1-3)Gal,2.9
same,glycan array binding signal (z-score),Gal(b1-3)Gal(b1-4)GlcNAc,5
same,glycan array binding signal (z-score),Gal(b1-3)GalNAc,2.56
same,glycan array binding signal (z-score),Gal(b1-3)GalNAc(b1-3)Gal,2.91
same,glycan array binding signal (z-score),[12],1.31
same,glycan array binding signal (z-score),[13],8.65
same,glycan array binding signal (z-score),[14],2.27
same,glycan array binding signal (z-score),[15],5.06
same,glycan array binding signal (z-score),[16],-0.225
same,glycan array binding signal (z-score),[17],1.54
same,glycan array binding signal (z-score),[18],2.48
same,glycan array binding signal (z-score),[19],2.81
same,glycan array binding signal (z-score),[20],1.3
same,glycan array binding signal (z-score),[21],2.34
same,glycan array binding signal (z-score),[22],2.73
